RGS16-Gao HTS: RGS16-Galphao interaction regulator (human) | hit rate 0.38% among 220,000 | bead-based flow cytometry RGS16-Galphao binding, fluorescence; actives lie on both sides | binding response (% of control), % at 10 µM | O15492+P09471;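 also: Galphao activated by GDP with aluminum fluoride before binding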
RGS7-Gao reg: human RGS7-Galphao interaction regulation. P09471. Multiplexed bead flow cytometry, RGS7-Galphao binding; actives lie on both sides. binding response (% of control), % at 10 µM. hit rate 0.35% among 220,000; in the data active = binding response below about 49% or above about 150%; inconclusive = no clear call, values can overlap the other calls; inactive = in between;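 also: fluorescent Galphao held in activated GDP-AlF4 state binding bead-coupled RGS7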
Target sequence (P09471 whole entry, looked up): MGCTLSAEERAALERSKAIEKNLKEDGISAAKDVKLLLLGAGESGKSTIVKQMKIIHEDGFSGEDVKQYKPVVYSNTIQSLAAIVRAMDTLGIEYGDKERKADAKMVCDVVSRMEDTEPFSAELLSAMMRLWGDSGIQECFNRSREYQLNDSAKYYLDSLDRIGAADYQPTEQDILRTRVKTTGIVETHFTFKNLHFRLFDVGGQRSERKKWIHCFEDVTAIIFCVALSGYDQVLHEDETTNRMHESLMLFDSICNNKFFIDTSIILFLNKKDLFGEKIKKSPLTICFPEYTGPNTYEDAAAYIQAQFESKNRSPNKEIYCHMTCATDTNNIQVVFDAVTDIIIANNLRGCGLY
RGS8-Gao: regulators of human RGS8-Galphao interaction | multiplexed bead flow cytometry, RGS8-Galphao binding; actives lie on both sides | response (percent of control binding), % at 10 µM | hit rate 0.34% among 220,000; in the data active = response below about 60% or above about 140%; inactive = in between;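 also: Galphao activated as the GDP aluminium fluoride complex binding bead-coupled RGS8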
RGS4-Gao reg: modulates binding of RGS4 to human Galphao; P09471; Multiplexed bead flow cytometry; actives lie on both sides; binding response (% of control), % at 10 µM; hit rate 0.33% among 220,000; in the data active = binding response below about 49% or above about 150%; inactive = in between;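 also: fluorescent Galphao activated with aluminum fluoride binding bead-coupled RGS4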
GSH bead fluor: compound fluoresces at 488/530 nm on GSH beads; GSH beads flow cytometry, compound fluorescence 488/530 nm; stronger effect = higher value; fluorescence (KMESF) at 10 µM; hit rate 0.25% among 190,000; in the data active = fluorescence above about 89;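 also: glutathione beads carrying GST-tagged Bcl family fusion proteins plus one bare bead set; values are compound well signal with DMSO vehicle wells as background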
Avidin fluor: avidin bead compound fluorescence profile; hit rate 0.38% among 220,000; AID 1775; Avidin beads, compound fluorescence 488/530 nm, flow cytometry; stronger effect = higher value; fluorescence (KMESF) at 10 µM; in the data active = fluorescence above about 47
RGS-Gao: regulators of human RGS4-Galphao interaction. hit rate 99% among 1,600. shares compounds with RGS16-Gao HTS. RGS4–Galpha-o binding response, % at 10 µM. multiplexed bead flow cytometry, RGS–Galpha-o binding;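 also: fluorescently labeled Galpha-o bound to GDP with aluminium fluoride binding biotinylated RGS beads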
Target sequence (P09471 whole entry, looked up): as above
Target sequence (P49798 whole entry, looked up): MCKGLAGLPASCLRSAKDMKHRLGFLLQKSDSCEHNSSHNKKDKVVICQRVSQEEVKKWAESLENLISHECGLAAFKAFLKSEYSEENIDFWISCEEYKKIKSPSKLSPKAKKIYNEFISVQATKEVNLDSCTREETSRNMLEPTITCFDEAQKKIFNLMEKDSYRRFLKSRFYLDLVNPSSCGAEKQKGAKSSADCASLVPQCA
Biotin-avidin: counter-screen: compounds disrupting biotin binding to avidin beads. AID 1783. shares compounds with RGS16-Gao HTS. 1,700 tested, under 10 active. streptavidin beads, fluorescein-biotin binding, flow cytometry. inhibition, % at 10 µM;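 active = inhibition above 50%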;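 also: median green fluorescence of gated singlet beads compared with DMSO control wells; 0% = DMSO wells and 100% = complete loss of bead fluorescence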
RGS8-Gao single: RGS8-Galphao interaction regulation, single point confirmation | shares compounds with RGS16-Gao HTS | bead-based flow cytometry RGS8-Galphao binding, fluorescence; actives lie on both sides | binding response (% of control), % at 10 µM | hit rate 3% among 1,700; in the data active = binding response below about 72% or above about 130%; inactive = in between;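 also: Galphao activated as GDP AlF4 complex before binding bead RGS8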
RGS7-Gao single: RGS7-Galphao interaction regulation, single point confirmation; bead-based flow cytometry RGS7-Galphao binding; actives lie on both sides; hit rate 7.8% among 1,700; shares compounds with RGS16-Gao HTS; response (percent of control binding), % at 10 µM; in the data active = response below about 75% or above about 130%; inactive = in between;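 also: fluorescent Galphao activated with GDP and aluminum fluoride binding bead-coupled RGS7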
RGS16-Gao single: confirmation of regulators of human RGS16-Galphao interaction. shares compounds with RGS16-Gao HTS. bead-based flow cytometry, RGS16-Galphao binding; actives lie on both sides. response (% of control binding), % at 10 µM. hit rate 4% among 1,700. AID 1838; in the data active = response below about 74% or above about 130%; inactive = in between;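 also: Galphao activated as the GDP aluminium fluoride complex binding bead-coupled RGS16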
RGS4-Gao confirm: RGS4-Galphao interaction regulation, single point confirmation | shares compounds with RGS16-Gao HTS | RGS4-Galphao binding, multiplexed bead flow cytometry; actives lie on both sides | binding response (% of control), % at 10 µM | hit rate 4% among 1,700 | AID 1840; in the data active = binding response below about 74% or above about 130%; inactive = in between
RGS19-Gao single: confirmation of regulators of human RGS19-Galphao interaction. bead-based flow cytometry RGS19-Galphao binding; actives lie on both sides. hit rate 5% among 1,700. AID 1841. response (percent of control binding), % at 10 µM. shares compounds with RGS16-Gao HTS; in the data active = response below about 50% or above about 160%; inactive = in between;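 also: 100% = no compound control and 0% = blank background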
* = called active by the depositor; ? = inconclusive; . = not tested or not shown; [ ] = another dose, or the depositor's remark. A selection: hits, their analogues and other compounds. The true share with any hit is near 1.2%. Unless noted, no rule for the calls is given here.

SMILES	RGS16-Gao HTS	RGS7-Gao reg	RGS8-Gao	RGS4-Gao reg	GSH bead fluor	Avidin fluor	Biotin-avidin	RGS8-Gao single	RGS7-Gao single	RGS16-Gao single	RGS4-Gao confirm	RGS19-Gao single	others
O=c1c2ccccc2nc(/C=C/c2ccc(O)cc2)n1CCc1ccccc1	101	99	101	99	17	17	.	.	.	.	.	.
O=S1(=O)CC2N=C(N(Cc3c(F)cccc3Cl)c3ccccc3F)SC2C1 (stereo unspecified)	11*	12*	17*	19*	20	-2	1	102	98	104	102	98
CC12C(=O)N(c3nccs3)C(=O)C1C1C=CC2C1 (stereo unspecified)	.	.	.	.	29	.	0	103	98	100	97	89
Cc1c(-c2ccccc2)[n+](=O)c(-c2ccc(Cl)cc2)c(C)n1[O-]	103	115	102	104	16	8	.	.	.	.	.	.
Cc1cc2oc(=O)cc(Cn3nnc(-c4ccc(Cl)cc4)n3)c2cc1C(C)C	95	91	97	95	15	6	.	.	.	.	.	.
COC(=O)C1(Cc2ccccc2)NC(c2ccc(F)cc2)C2C(=O)N(C)C(=O)C21 (stereo unspecified)	-7.0*	40*	38*	32*	14	1	2	98	63*	89	72*	92
OC(CNCc1ccco1)COc1ccccc1 (stereo unspecified)	95	99	99	97	45	6	.	.	.	.	.	.
COc1ccc(NC(=O)Cn2cc(S(=O)(=O)Cc3ccccc3)c3ccccc32)c(OC)c1	93	90	96	93	12	8	.	.	.	.	.	.
CC(C)(C)NC(=O)COC(=O)CCC(=O)c1ccc(Cl)cc1	15*	22*	21*	25*	23	5	0	100	106	102	104	100
COc1ccccc1OCc1nc(C#N)c(N2CCCC2)o1	-34	13*	16*	22*	23	0	0	98	92	97	95	91
COC(=O)C1=C(C)N=c2s/c(=C3\C(=O)Nc4ccccc43)c(=O)n2C1c1ccccc1 (stereo unspecified)	179*[activator]	114	120	118	20	5	0	102	103	104	100	94	RGS-Gao=118*
Cc1cccc(N2C(=O)CS/C2=N\NC(=O)c2ccc(Br)cc2)c1C	112	106	106	103	13	20	.	.	.	.	.	.
Cc1cc(C(=O)Nc2cccc3cccnc23)ccc1[N+](=O)[O-]	71	98	94	93	16	5	.	.	.	.	.	.
COc1ccccc1NC(=O)Nc1ccnn1Cc1cccs1	-55*	-20*	6.0*	-59*	31	-5	0	98	94	97	98	94
CC1=C/C(=N\NC(=S)Nc2cccnc2)CC(C)(C)C1	101	?	102	103	13	9	.	.	.	.	.	.
Cc1cc(-c2csc(N)n2)c(C)n1-c1ccc(Cl)c(Cl)c1	81	106	102	99	9	6	.	.	.	.	.	.
CC(C)(C)C(=O)CSc1nnc(Nc2ccccc2)s1	98	96	96	96	10	10	.	.	.	.	.	.
Cc1cccc(/C(N)=N/OC(=O)C23CC4CC(CC(C4)C2)C3)c1	12*	82	56*	80	13	1	-1	103	103	103	101	104	RGS-Gao=80*
O=C(NCCN=C1NS(=O)(=O)c2ccccc21)c1ccncc1	125	163*[activator]	114	148	10	72*	-1	101	98	101	101	100	RGS-Gao=148*
C/C(=N\NC(=O)Cc1cccn1C)c1ccc2ccccc2c1	53	36*	36*	68	9	1	1	102	101	103	103	126	RGS-Gao=68*
COc1ccc(NC(=O)Cn2nnc(-c3ccc(CN4CCOCC4)cc3)n2)c(OC)c1	170	129	145*[activator]	149	13	6	-4	105	106	106	105	98	RGS-Gao=149*
O=C(CSc1nnc(-c2ccncc2)o1)Nc1ccccc1Cl	250*[activator]	215*[activator]	115	133	28	130*	-1	100	102	101	101	100	RGS-Gao=133*
O=C(N/N=C\c1ccc(Cl)s1)c1ccc(Cn2cccn2)o1	99	98	100	96	7	2	.	.	.	.	.	.
Cc1ccc(S(=O)(=O)N(C)C)cc1NC(=S)N1CCCCC1CO (stereo unspecified)	101	104	103	106	11	8	.	.	.	.	.	.
O=C(COC(=O)c1sc2ccccc2c1Cl)NCC1CCCCC1	105	104	99	100	11	11	.	.	.	.	.	.
SMILES	RGS16-Gao HTS	RGS7-Gao reg	RGS8-Gao	RGS4-Gao reg	GSH bead fluor	Avidin fluor	Biotin-avidin	RGS8-Gao single	RGS7-Gao single	RGS16-Gao single	RGS4-Gao confirm	RGS19-Gao single	others
CCOc1ccc(N2C(=O)CC(Sc3nc(C)cc(C)n3)C2=O)cc1 (stereo unspecified)	99	105	103	104	17	6	.	.	.	.	.	.
CCOC(=O)C1=C(N)OC2=C(C(=O)CCC2)C1c1ccccc1OCC (stereo unspecified)	111	296*[activator]	97	135	34	172*	0	97	93	97	99	99	RGS-Gao=135*
Cc1[nH]cnc1CSCCN	93	90	91	89	6	6	.	.	.	.	.	.
CCOc1ccc(C2=C(C=Nc3c(C)n(C)n(-c4ccccc4)c3=O)C(c3ccc(F)cc3)c3ccccc3O2)cc1 (stereo unspecified)	96	95	97	99	48	6	.	.	.	.	.	.
Cc1ccc(-n2c(C)cc(C(=O)COc3c(CO)cc(F)cc3CO)c2C)cc1C	332	115	153*[activator]	116	10	4	2	105	104	104	103	108	RGS-Gao=116*
CCc1cc(=O)[nH]c(-n2[nH]c(-c3ccccc3)cc2=O)n1	104	103	102	101	13	14	.	.	.	.	.	.

Source: PubChem
